# Measurements as given in the supplement of paper PMC6555819.
# Tested on: VDR:RXRa (NR concentration 270 nM, RXRa partner concentration 90 nM)
# Assay: PBM binding z-score (relative to random genomic background probes); higher = stronger binding; sequences stand for … in GC…GCGATTGACAGCGTAGAATGAAGG
# Method: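 Protein-binding microarray (Agilent 4x180K custom design, double-stranded 60-nt probes: 5' GC cap, 34-nt variable region, 24-nt constant primer region; full probe sequence given). Purified or IVT nuclear receptor:RXRα heterodimers (3:1 NR:RXRα, mostly 270:90 nM) or homodimers were incubated for 1 h in PBS with 2% milk and no ligand, then detected with Alexa488 antibodies. Fluorescence from o1-orientation probes (~5 replicates averaged) was converted to z-scores against 500 random hg19 background probes. Variable regions are seed direct-repeat (DR0–DR5) sites, all their single-nucleotide variants and half-site ablations.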
row,Sequence,PBM binding z-score
1,CAAACTAGGTCAAAGGTCAAAGGCGAGCCAACCA,6.82
2,CCCAGCAGGCCAGGGTCACTCAAGCATTTCGCTT,2.42
3,AGAACGAGGGCAATGAGTTGAGAGCACGGGTGGC,4.33
4,ATATGTAGGCTATCGGGTCATTCAGTTTGCGCAT,4.58
5,ATCTCTAGGTAAAGATAGTTCAGAGAATGCAAAT,0.478
6,CCTAGTTGGTCAGGAGATCACACACCGGATATGA,0.242
7,GCTTACGGGTCAAAGGTTAGAGCATGAATAGAAT,4.84
8,TCAGACAGGTGAAGGTAACTCATGTACGCAGTCG,0.532
9,GGAACGAGGGCAAAGTTGAAAGCATCTGTCGACG,1.76
10,CCTACTGGGCCATCACGTCATTGATATCAACGTT,-0.314
11,CCAGACAGGTGAAAGGTAACTCGGTCTGGTACGC,0.865
12,AGTCAATGTTCAGGACGAGGTAACGTAAAGCACG,0.00608
13,GTATCAAGGTGAATAGGTCGTTGATGAGTAGGCG,1.1
14,TCTTGTAGATCAACAGCAGGTTAAGAAAGATCGA,0.341
15,CAAACTAGGTCAAGAGGTCAATGTCCGCTTCCCG,5.64
16,AGTCAAAGTTCAGGACGAGGTTACGTAAAGCACG,4.6
17,CTTGAAAGGTCGTGCTCAGGTGAGTATACCAAAC,3.55
18,ATCGAAAGCTCGTGAGGTGAGTATACAGAAAGGC,-0.256
19,GCTAGTTGGCCAGTAAAAGGTCACACACCGGTCG,3.73
20,CCTAGTTGGTCAGGAGGTCAGACACCGGATATGA,2.22

row,Sequence,PBM binding z-score
1,GCTTACGGGTCAAAGGTAATAGCATGAATAGAAT,4.12
2,CCTCGGAGGACAGACGGTCAGAGCTGTCCGCTTT,-0.53
3,ACTAGGAGGCCAAGTTTGGGTCACTCAAACAAAG,1.08
4,ACTATTAGTTGAGACGAGGGCAACCGCTAGGTTG,0.628
5,CGAACGAGGGCAAGAGTTGATAGCAAATGCCGAT,0.703
6,CGAACTAGGTCACTGACAGGACAGTGAATAGTAA,1.77
7,CAGCCTAGGTCAGGGCCAGTATTGGAGGAACGTT,-0.0862
8,CGGCCAAGGTCAAGGTCAGTGAAAGAGACTCGAA,4.68
9,CCTACTGGGCCAAAGGTCGTTGATTCCAATGCTC,2.05
10,ATCGAAAGGTCGTGAGGTGCGTATACAGAAAGGC,6.03
11,CCTACTGGGCCAAAGTCATTGATCAGTCAAAGCA,-0.45
12,CCAGACAGGTGAAATGTAACTCAGTCTGGTACGC,0.0659
13,CAAACTTGGTCAAGGTCAAAGTCGGTTTGTGCCA,4.47
14,CCTTACGGGTCACTCCAGGTTATAGTATCGGAGT,4.39
15,ATCGATAGGTCGTGAGGTGAGTATACAGAAAGGC,1.08
16,CGTCAAAGTTCCACTAAGGTAACGTAAAGCACGC,0.211
17,ATCTCTAGGTAAAAGTTCAGTGAATCCCGAGGAT,1.31
18,TCTCGGAGGACACGAAGCTCAGAGCTTTCCAGAG,-0.415
19,ATGTCTAGGTAAGACTCAGTTCAGTGAAGAACGC,0.683
20,CATACAGGGTCAGCTAGGCCCGAGTAGGGACGGC,2.63
